Assay [1] deals with Lysosomal acid glucosylceramidase (Homo sapiens) (UniProt P04062). Kind of assay: Glucocerebrosidase-p2 (AID 348; in the data active = potency below about 10 µM; also: potency is read from the fitted curve at half-maximal effect). Particulars: purified GBA, blue fluorogenic substrate, 40 min. In a few lines: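 Compounds titrated from 0.6 nM upwards against 0.2 nM enzyme in pH 5.9 citric acid/KH2PO4, taurocholate, tween-20; blue fluorogenic substrate 80 uM, 40 min room temperature, stopped and read Ex 365/Em 440 for AC50.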

The nature of assay [2]: AP1 Signaling Pathway (AID 357; active = well fitted curve in either direction with a large enough effect, not every such curve was filed as active;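 also: ME-180 reporter cells stimulated with EGF at its EC50 level; % is scaled to controls: 0 for no effect and ±100 for the full control effect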). The note with it: ME-180 AP-1-bla reporter, EGF-induced, beta-lactamase ratio, 5 h; at 7.69 µM (top of the series) unless noted. The method in brief:
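Modulation of EGF-driven AP-1 transcription was assessed with a beta-lactamase reporter in ME-180 cells. Compound and EC50 EGF were co-incubated 5 hours at 37 °C before 2.5-hour CCF4 loading at room temperature and dual-emission reading.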

The nature of assay [3]: NFAT Signaling Pathway (AID 444; active = well fitted curve in either direction with a large enough effect, not every such curve was filed as active;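 also: carbachol stimulus at about its EC50 of 1 µM final; % is scaled to controls: 0 for no effect and ±100 for the full control effect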). The note with it: Jurkat NFAT-bla M1, carbachol, beta-lactamase ratio, 5 h; at 7.69 µM (top of the series) unless noted. The method in brief: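 Read-out: CCF4 FRET ratio (460 nm/530 nm) after 1 h RT dye loading, used for %activity and AC50 from titration series. Cells: Jurkat NFAT-β-lactamase/M1 line, treated with compound plus 1 uM carbachol for 5 h, 37 °C.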

The nature of assay [4]: Stat Signaling Pathway (AID 446; active = well fitted curve in either direction with a large enough effect, not every such curve was filed as active;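 also: ME-180 cervical cancer cells given 40 pM IL-6 alongside compound; SIE-controlled beta-lactamase reporter measured as 460/530 nm FRET emission ratio; % is scaled to controls: 0 for no effect and ±100 for the full control effect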). Particulars: ME-180 SIE beta-lactamase reporter, IL-6 stimulated, 5 h; at 7.69 µM (top of the series) unless noted. In a few lines: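 ME-180 cells carrying a SIE-driven beta-lactamase reporter are stimulated with 40 pM IL-6 for 5 h at 37C in the presence of compound. The 460/530 nm FRET substrate ratio is read after 2.5 h at RT. Data are normalised to 300 pM IL-6 and to 125 nM JAK inhibitor controls.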

Assay [5] deals with Glucocorticoid receptor (Homo sapiens) (UniProt P04150). Briefly: GR-GFP Redistribution (AID 450;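 active = compounds whose dose series gives a full or clear partial fitted curve of increased nuclear translocation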; also: potency is read from the fitted curve at half-maximal effect). The note with it: U2OS GR-GFP nuclear translocation, laser cytometry, 2 h.
For assay [6] the target is unchanged. Kind of assay: GR-EFC Redistribution (AID 451; calls by dose curve; also: potency is read from the fitted curve at half-maximal effect). Particulars: CHO-K1 GR-EFC translocation, beta-gal luminescence, 2 h. The method in brief: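 Translocation of GR-ED fusion to nuclear EA restores b-gal, read by luminescence after 1 h room-temperature detection. Engineered CHO-K1 biosensor cells, 1,000/well, exposed 2 h at 37 C to titrations up to 46 uM final.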

Assay [7] has as its target Mitogen-activated protein kinase 10 (Mus musculus) (UniProt Q61831). Briefly: JNK3 AlphaScreen Assay (AID 530; active = well fitted curve in either direction with a large enough effect, not every such curve was filed as active;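 also: kinase came from lysate of stimulated human HepG2 cells; signal reports phosphorylation of biotinylated GST-cJun 1-79 at Ser73 with 10 µM ATP; % is scaled to controls: 0 for no effect and ±100 for the full control effect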). In a few lines:
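Room-temperature AlphaScreen kinase assay; pre-activated HepG2 lysate as JNK3 source, biotin-GST-cJun(1-79) substrate, 10 uM ATP, compound 15 min preincubation.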
In general terms: Bead proximity is the source of the signal in Alpha formats.

Assay [8] concerns the target 3',5'-cyclic-AMP phosphodiesterase 4B (Homo sapiens) (UniProt Q07343). Briefly: qHTS Assay for Inhibitors of PDE-IV (AID 607; active = well fitted activation curve with a large enough effect in the main read-out, with a control signal flat, not every such curve was filed as active; also: % of control where 0% means no effect). The method in brief:
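HEK293 ACTOne cells with CNG channel (1000/well), endogenous PDE4; membrane potential dye, compounds up to 22.9 uM final. Fluorescence Ex 535/Em 590; RO 20-1724 (100 uM final) as reference.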

Assay [9] is described as follows: qHTS Assay for Lipid Storage Modulators (AID 1519; calls by dose curve). The note with it: Drosophila S3 cells, BODIPY lipid droplet/cell ratio, laser cytometry, cells loaded with oleic acid; for activity change, negative = inhibition: at 57.5 µM (top of the series). In a few lines: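 Cells seeded at 5,000 per well were treated with compounds over a concentration series and loaded with oleic acid (400 uM, as added). Lipid droplet fluorescence (488 nm excitation, 500-530 nm channel) was read by laser-scanning cytometry and normalized to 20 uM Triacsin C.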

Assay [10] addresses Dual specificity protein kinase CLK4 (Homo sapiens) (UniProt Q9HAZ1). Briefly: qHTS Assay for Inhibitors of CDC-like Kinase 4 (Kinase-Glo Assay) (AID 1770). Also: nearly all actives have a fitted effect of over 65% in size. Also: potency is read from the fitted curve at half-maximal effect. In a few lines:
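Luminescent ATP-depletion read-out (Kinase-Glo) after 4.5 h room-temperature reaction of Clk4 (25 nM final) with RS peptide (100 uM) and ATP (1 uM), pH 7.5 Tris buffer with MgCl2 and DTT.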

The target is the same in assay [11]. Kind of assay: qHTS Assay for Inhibitors of CDC-like Kinase 4 (ADP-Glo Assay) (AID 1771). Also: nearly all actives have a fitted effect of over 70% in size. Also: potency is read from the fitted curve at half-maximal effect. In a few lines: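 Kinase reaction: Clk4 at 25 nM, RS repeat peptide substrate at 100 uM, ATP at 1 uM, 1 hr, room temperature. Product ADP detected as luciferase signal via ADP-Glo.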
Background: Quantitative high-throughput screening tests each substance at several concentrations.

The target in assay [12] is Ubiquitin carboxyl-terminal hydrolase 1 (Homo sapiens) (UniProt O94782). Briefly: Inhibitors of USP1/UAF1: Pilot qHTS (AID 504865).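 Also: rhodamine fluorescence freed from ubiquitin-rhodamine substrate followed over time; top concentration of the series differs between compounds; % is scaled to controls: 0 for no effect and ±100 for the full control effect; nearly all actives have a fitted effect of over 35% in size.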 In a few lines: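 Deubiquitinase activity followed as kinetic rhodamine fluorescence release from 150 nM Ub-Rho. 1 nM USP1/UAF1 with compound, after 15 min room-temperature preincubation, in HEPES pH 7.8 buffer containing TCEP, EDTA, BSA and Tween-20.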

The nature of assay [13]: Primary qHTS for small molecule stabilizers of the endoplasmic reticulum resident proteome: Secreted ER Calcium Modulated Protein (SERCaMP) assay (AID 1508630). Also: % is scaled to controls: 0 for no effect and ±100 for the full control effect. The method in brief: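 GLuc-SERCaMP-expressing SH-SY5Y cells, pretreated 16 h with compound, are challenged with thapsigargin to empty ER calcium stores; after 4 h, coelenterazine is added directly to the medium and luminescence is imaged.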

The target of assay [14] is Cytochrome P450 1A2 (Homo sapiens) (UniProt P05177). Briefly: p450-cyp1a2 (AID 410; calls by dose curve; also: potency is read from the fitted curve at half-maximal effect). The method in brief: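 Inhibition was calculated relative to 57 uM furafylline (full inhibition). The reaction used human CYP1A2 at 20nM with Luciferin-ME at its Km, 100uM, driven by an NADPH-regenerating system for 60 min at room temperature.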
Assay [15] concerns the target Cytochrome P450 3A4 (Homo sapiens) (UniProt P08684). Kind of assay: qHTS Assay for Activators of Cytochrome P450 3A4 (AID 885). Also: nearly all actives have a fitted effect of over 65% in size. The method in brief:
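Human CYP3A4 (20 nM) with Luciferin-PPXE at 25 uM (its KM) in 200 mM KPO4; 10 min compound preincubation, then NADPH regeneration and 60 min reaction at RT. Luciferin read by luminescence; normalized to 57 uM ketoconazole full inhibition.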

The mark [16] stands for this setting: measured here: cell count channel max response.
Setting [17] is: measured here: lipid channel max response.

SMILES strings stand for the structures. Records with an inconclusive call do not appear. Active and inactive are the calls of the source. Unless noted, calls follow the shape of the dose curve; as a rule, active = well fitted curve in the direction sought with a large enough effect; inconclusive = small, poorly fitted or top-dose-only effect, or another doubt; inactive = no such curve, though single readings can be large; an effect the other way counts as inactive or inconclusive. A value given as a limit tells only on which side of the number the result lay.

Sequence of Cytochrome P450 3A4 (Homo sapiens) (P08684 whole entry, looked up): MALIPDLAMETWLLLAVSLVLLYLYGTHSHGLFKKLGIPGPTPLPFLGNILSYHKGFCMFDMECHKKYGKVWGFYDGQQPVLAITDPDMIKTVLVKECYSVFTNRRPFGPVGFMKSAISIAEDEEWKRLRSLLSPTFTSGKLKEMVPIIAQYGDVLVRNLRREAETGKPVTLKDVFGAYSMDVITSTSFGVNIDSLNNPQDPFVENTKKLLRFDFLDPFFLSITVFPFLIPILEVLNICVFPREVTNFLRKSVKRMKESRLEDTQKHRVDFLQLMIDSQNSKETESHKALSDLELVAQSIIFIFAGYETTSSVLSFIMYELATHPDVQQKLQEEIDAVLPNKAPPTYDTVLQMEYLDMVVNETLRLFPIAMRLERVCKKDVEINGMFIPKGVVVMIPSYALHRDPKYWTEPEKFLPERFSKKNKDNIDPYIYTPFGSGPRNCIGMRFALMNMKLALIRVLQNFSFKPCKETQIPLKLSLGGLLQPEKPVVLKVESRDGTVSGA
Sequence of Dual specificity protein kinase CLK4 (Homo sapiens) (Q9HAZ1 whole entry, looked up): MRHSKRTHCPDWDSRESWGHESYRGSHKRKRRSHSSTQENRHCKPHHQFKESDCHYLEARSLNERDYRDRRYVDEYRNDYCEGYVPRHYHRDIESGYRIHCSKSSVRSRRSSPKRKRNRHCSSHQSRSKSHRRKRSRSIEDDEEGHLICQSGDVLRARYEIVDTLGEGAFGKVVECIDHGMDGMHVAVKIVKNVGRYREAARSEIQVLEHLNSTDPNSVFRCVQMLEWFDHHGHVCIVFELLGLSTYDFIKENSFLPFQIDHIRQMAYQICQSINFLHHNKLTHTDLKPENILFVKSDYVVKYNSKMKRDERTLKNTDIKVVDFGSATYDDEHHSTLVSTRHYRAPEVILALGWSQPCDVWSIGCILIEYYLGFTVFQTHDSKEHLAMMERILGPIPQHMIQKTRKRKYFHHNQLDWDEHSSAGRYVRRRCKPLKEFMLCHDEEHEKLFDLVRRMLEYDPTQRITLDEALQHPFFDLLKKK
Sequence of Cytochrome P450 1A2 (Homo sapiens) (P05177 whole entry, looked up): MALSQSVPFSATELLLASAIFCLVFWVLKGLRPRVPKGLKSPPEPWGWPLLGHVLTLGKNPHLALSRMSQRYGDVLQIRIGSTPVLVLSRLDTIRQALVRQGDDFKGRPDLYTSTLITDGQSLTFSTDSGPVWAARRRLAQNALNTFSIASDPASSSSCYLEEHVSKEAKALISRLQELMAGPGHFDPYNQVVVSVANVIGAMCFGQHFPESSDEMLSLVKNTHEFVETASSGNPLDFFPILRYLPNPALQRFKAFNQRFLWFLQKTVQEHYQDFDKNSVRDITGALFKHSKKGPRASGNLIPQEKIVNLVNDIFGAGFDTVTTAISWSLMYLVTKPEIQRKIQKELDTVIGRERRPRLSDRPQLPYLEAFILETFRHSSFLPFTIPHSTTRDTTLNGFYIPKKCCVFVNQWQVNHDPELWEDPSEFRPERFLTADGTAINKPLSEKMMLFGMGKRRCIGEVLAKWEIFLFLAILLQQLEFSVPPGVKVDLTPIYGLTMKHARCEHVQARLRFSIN
Sequence of Lysosomal acid glucosylceramidase (Homo sapiens) (P04062 whole entry, looked up): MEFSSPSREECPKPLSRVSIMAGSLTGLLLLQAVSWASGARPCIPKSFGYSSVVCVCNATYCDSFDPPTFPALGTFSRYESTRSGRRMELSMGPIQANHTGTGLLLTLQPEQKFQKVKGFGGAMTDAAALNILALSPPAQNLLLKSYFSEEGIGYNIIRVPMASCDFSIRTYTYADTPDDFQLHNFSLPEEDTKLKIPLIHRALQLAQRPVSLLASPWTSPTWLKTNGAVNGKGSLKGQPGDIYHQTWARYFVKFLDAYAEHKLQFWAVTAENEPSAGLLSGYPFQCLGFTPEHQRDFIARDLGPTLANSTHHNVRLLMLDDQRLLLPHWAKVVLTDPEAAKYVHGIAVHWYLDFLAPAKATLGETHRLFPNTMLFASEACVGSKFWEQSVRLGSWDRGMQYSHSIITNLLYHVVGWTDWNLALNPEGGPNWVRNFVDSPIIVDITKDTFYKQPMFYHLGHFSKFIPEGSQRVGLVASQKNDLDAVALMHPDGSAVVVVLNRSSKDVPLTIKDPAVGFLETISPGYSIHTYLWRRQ
Sequence of Ubiquitin carboxyl-terminal hydrolase 1 (Homo sapiens) (O94782 whole entry, looked up): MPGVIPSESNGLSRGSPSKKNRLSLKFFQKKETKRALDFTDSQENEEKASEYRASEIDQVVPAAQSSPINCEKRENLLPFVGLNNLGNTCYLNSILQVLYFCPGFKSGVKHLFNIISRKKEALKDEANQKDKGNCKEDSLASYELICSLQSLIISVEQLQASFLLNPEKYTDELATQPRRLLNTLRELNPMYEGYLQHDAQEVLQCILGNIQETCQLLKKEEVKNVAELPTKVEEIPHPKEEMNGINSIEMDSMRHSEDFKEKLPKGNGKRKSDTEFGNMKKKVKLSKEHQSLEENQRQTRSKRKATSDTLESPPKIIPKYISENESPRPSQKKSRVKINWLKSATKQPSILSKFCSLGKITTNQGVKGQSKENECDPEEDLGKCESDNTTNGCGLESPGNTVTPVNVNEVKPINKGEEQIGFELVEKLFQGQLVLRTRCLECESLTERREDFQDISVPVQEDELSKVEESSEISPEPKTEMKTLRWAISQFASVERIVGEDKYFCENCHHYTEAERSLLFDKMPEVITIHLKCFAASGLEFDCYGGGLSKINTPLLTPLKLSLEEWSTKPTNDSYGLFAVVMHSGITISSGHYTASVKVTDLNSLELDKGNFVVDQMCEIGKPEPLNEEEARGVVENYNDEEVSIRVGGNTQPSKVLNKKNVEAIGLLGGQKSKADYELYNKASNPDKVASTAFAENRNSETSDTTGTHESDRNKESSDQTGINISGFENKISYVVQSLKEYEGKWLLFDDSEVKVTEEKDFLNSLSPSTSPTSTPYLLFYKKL
Sequence of Glucocorticoid receptor (Homo sapiens) (P04150 whole entry, looked up, the tested form may be a part): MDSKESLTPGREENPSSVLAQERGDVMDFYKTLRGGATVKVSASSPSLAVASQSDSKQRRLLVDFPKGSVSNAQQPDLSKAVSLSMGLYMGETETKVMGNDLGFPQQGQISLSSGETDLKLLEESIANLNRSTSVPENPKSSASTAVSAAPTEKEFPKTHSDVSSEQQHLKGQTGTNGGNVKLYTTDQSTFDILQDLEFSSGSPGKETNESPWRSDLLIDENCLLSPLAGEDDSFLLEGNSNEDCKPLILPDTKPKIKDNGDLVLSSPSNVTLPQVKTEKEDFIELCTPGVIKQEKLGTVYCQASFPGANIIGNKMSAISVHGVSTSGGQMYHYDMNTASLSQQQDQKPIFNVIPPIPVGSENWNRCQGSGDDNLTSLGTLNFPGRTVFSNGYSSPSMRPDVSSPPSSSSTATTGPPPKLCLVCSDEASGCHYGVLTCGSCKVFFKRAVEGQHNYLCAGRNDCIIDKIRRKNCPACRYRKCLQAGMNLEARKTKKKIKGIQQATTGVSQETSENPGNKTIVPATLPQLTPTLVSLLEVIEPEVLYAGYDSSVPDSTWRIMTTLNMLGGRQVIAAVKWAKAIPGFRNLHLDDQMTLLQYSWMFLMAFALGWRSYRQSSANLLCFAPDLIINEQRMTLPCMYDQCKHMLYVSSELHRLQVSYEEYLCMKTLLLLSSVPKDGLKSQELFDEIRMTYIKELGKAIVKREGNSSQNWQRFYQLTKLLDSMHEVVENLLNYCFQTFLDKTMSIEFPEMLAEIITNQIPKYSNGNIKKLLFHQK
Sequence of 3',5'-cyclic-AMP phosphodiesterase 4B (Homo sapiens) (Q07343 whole entry, looked up): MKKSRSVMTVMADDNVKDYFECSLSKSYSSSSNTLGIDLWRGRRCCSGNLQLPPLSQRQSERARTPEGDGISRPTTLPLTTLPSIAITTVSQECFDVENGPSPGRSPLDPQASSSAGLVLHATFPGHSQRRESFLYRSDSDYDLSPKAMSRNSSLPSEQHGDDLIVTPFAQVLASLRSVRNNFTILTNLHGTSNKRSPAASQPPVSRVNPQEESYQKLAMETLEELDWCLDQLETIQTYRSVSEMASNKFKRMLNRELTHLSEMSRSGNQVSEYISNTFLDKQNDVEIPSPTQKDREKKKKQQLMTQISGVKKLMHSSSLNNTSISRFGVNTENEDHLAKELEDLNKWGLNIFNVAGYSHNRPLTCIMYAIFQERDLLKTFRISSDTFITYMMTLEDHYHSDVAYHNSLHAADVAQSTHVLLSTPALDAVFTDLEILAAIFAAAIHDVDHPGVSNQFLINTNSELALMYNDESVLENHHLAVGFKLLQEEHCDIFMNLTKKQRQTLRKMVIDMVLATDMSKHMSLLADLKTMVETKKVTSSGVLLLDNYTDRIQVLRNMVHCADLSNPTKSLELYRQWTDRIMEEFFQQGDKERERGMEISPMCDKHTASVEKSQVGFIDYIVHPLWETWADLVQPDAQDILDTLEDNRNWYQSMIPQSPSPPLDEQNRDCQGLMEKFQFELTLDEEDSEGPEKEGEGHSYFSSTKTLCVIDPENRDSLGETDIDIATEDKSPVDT

Turning to `COc1ccc(-n2c(=O)cnc3cnc(OC)nc32)cc1`, the Potency in [1] was > 11.4 µM (inactive); in [5], > 9.22 µM (inactive); in assay [6], > 46 µM (inactive); in assay [10] it was 15.8 µM (active); in [11], 14.1 µM (active). The activity change, negative = inhibition in assay [2] was -6% (inactive); in [3] it was -7.79% (inactive); in assay [9] it was 4.86% (inactive). For the same molecule, the activity, negative = inhibition in assay [4] is -11.2% (inactive). Also, in assay [7], the molecule was classed as inactive. The Potency entry in [8], in assay [12] and in assay [13] was “inactive” each time. The max response in assay [9] (setting [16]) came out at 24.2%; in assay [9] (setting [17]), 29.5%.

With `COc1cccc(-c2cc(N(C)Cc3ccco3)ncn2)c1`, the Potency was > 11.4 µM (inactive) in assay [1]; 0.794 µM (active) in [14]; > 46 µM (inactive) in [5]; > 46 µM (inactive) in assay [6]; 12.6 µM (active) in [10]; 14.1 µM (active) in assay [11]. Moreover, the activity change, negative = inhibition was 22.2% (inactive) in [2], -17.2% (inactive) in assay [3] and 8.28% (inactive) in [9]. In addition, in assay [4], the activity, negative = inhibition was -2% (inactive). In addition, the molecule was called inactive in assay [7]. For the same molecule, the Potency entry in assay [8], in [15], in [12] and in [13] was “inactive” in each case. Besides, the max response in assay [9] (setting [16]) turned out to be 20.9%; in assay [9] (setting [17]), 28.5%.

As to `CS(=O)(=O)Nc1cccc(-c2ccc3ncnc(NCCN4CCOCC4)c3c2)c1`, the Potency in [1] was > 11.4 µM (inactive); in assay [14], 25.1 µM (active); in [5], > 46 µM (inactive); in [6], > 46 µM (inactive); in [10] it was 8.91 µM (active); in [11], 8.91 µM (active). In addition, the activity change, negative = inhibition in [2] is -17.6% (inactive); in assay [9] it was -0.458% (inactive). In [4], the activity, negative = inhibition was 2.22% (inactive). Moreover, the molecule was called inactive in assay [7]. The Potency result in [8], in assay [15], in [12] and in assay [13] was “inactive” each time. Moreover, the max response in assay [9] (setting [16]) was -4.37%; in assay [9] (setting [17]), -8.3%.

On to `COc1ccc(-n2c(=O)c(-c3ccc(Cl)cc3)nc3cnc(N4CCNCC4)nc32)cc1`, for which the Potency in assay [1] was > 11.4 µM (inactive); in assay [14], 12.6 µM (active); in [6], > 46 µM (inactive). Moreover, the Potency entry in assay [8], in [10], in [11], in assay [12] and in assay [13] was “inactive” in each case. The activity change, negative = inhibition in [9] was 5.55% (inactive). In addition, the max response in [9] (setting [16]) was 9.83%; in [9] (setting [17]) it was 16.5%.

For `Cc1noc(C)c1-c1ccc2ncnc(N3CCN(C)CC3)c2c1`, the Potency is > 11.4 µM (inactive) in [1]; 12.6 µM (active) in assay [14]; > 46 µM (inactive) in assay [5]; > 46 µM (inactive) in assay [6]; 10 µM (active) in [10]; 10 µM (active) in [11]. For the same molecule, the molecule was called inactive in [7]. Also, the Potency result in assay [15] and in [13] was “inactive” throughout. For the same molecule, in assay [9], the activity change, negative = inhibition was 0.38% (inactive). Further, the results for the max response in [9] (setting [16]) and in assay [9] (setting [17]) were 21% and 4.95%, respectively.

Regarding `COc1ccccc1CNc1cc(-c2c(C)noc2C)ncn1`, the Potency in assay [1] was > 11.4 µM (inactive); in assay [14] it was 5.01 µM (active); in assay [5] it was > 46 µM (inactive); in assay [6], > 46 µM (inactive); in assay [10], 15.8 µM (active); in [11], 17.8 µM (active). Besides, the activity change, negative = inhibition in assay [2] is 14.8% (inactive); in assay [3] it was -3.28% (inactive); in [9] it was 10.8% (inactive). Besides, the activity, negative = inhibition in assay [4] is -4.72% (inactive). In assay [7], the molecule was called inactive. Further, the Potency entry in assay [8], in assay [15], in assay [12] and in assay [13] was “inactive” throughout. The max response in assay [9] (setting [16]) turned out to be 30%; in [9] (setting [17]), 41.7%.
